# Measurements reported in PubChem BioAssay.
# Calls of active or inactive are those of the source. Unless noted, the rule behind the calls is not given here.
# How the values were obtained:
# [1] = A549 cell viability effects, profiling panel, calcein-AM fluorescence, 48 h, basal (AID 1162); conditions: higher = more signal; note: test concentration not given here
# [2] = adipocyte viability effects, profiling panel, cell-based, 3T3-L1 adipocytes, calcein-AM fluorescence, 48 h, basal (AID 1163); conditions: 3T3-L1 adipocytes viability, higher = more signal; note: test concentration not given here
# [3] = HepG2 cell viability effects, profiling panel, calcein-AM fluorescence, 48 h, basal (AID 1164); conditions: higher = more signal; note: test concentration not given here
# [4] = MM1S cell viability effects, profiling panel, calcein-AM fluorescence, 48 h, basal (AID 1165); conditions: higher = more signal;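 note: viability of MM1S multiple myeloma cells under basal unstimulated conditions; test concentration not given here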
# [5] = basal RPMI8226 viability, no added stimulus, profiling panel, cell-based, calcein-AM fluorescence, 48 h, PK04 Diversity Set (AID 1166); conditions: RPMI8226 myeloma viability, higher = more signal;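 note: cells grown under basal conditions without added stimulus; test concentration not given here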
# [6] = basal HepG2 mitochondrial membrane potential changes, profiling panel, cell-based, JC-1 fluorescence, 24 h, 100 nL compound (AID 1167); conditions: higher = more signal; note: test concentration not given here
# [7] = basal 3T3-L1 adipocyte mitochondrial potential changes, profiling panel, cell-based, JC-1 fluorescence, 3T3-L1 adipocytes, 24 h, 100 nL compound (AID 1168); conditions: JC-1 mitochondrial fluorescence, higher = more signal, called active from +8 up or from −8 down; note: test concentration not given here
# [8] = basal RPMI8226 mitochondrial membrane potential changes, profiling panel, cell-based, JC-1 fluorescence, 24 h, 100 nL compound (AID 1169); conditions: RPMI8226 myeloma, JC-1 mitochondrial potential fluorescence, higher = more signal; note: test concentration not given here
# [9] = basal MM1S mitochondrial membrane potential changes, profiling panel, cell-based, JC-1 fluorescence, 24 h, 100 nL compound (AID 1170); conditions: higher = more signal; note: test concentration not given here
# [10] = A549 lung cancer cell viability effects, profiling panel, resazurin fluorescence, 24 h, PK04 Diversity Set (AID 1171); conditions: higher = more signal, called active from +8 up or from −8 down; note: test concentration not given here
# [11] = HepG2 liver cancer cell viability effects, profiling panel, resazurin fluorescence, 24 h, PK04 Diversity Set (AID 1172); conditions: higher = more signal; note: test concentration not given here
# [12] = basal S. cerevisiae growth modulation, no modifier, primary screen, OD600, strain BY4716, 24 h, basal condition (AID 1173); conditions: OD600, 24 h, higher = more signal, called active from +8 up or from −8 down
# [13] = MM1S myeloma cell viability, profiling panel, resazurin fluorescence, basal, 24 h, PK04 Diversity Set (AID 1174); conditions: higher = more signal, called active from +8 up or from −8 down;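 note: MM1S multiple myeloma cell line; test concentration not given here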
# [14] = target: Dihydroorotate dehydrogenase (quinone), mitochondrial (Plasmodium falciparum (isolate 3D7)) (UniProt Q08210); assay: PfDHODH enzyme inhibitors, primary screen, biochemical, C-terminal His tag, absorbance 600 nm (AID 1175); conditions: DCIP absorbance 600 nm, higher = more signal, called active from +8 up or from −8 down;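 note: recombinant parasite enzyme with a five histidine tag at its C terminus; test concentration not given here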
# Chain of Dihydroorotate dehydrogenase (quinone), mitochondrial (Plasmodium falciparum (isolate 3D7)) (Q08210 whole entry, looked up): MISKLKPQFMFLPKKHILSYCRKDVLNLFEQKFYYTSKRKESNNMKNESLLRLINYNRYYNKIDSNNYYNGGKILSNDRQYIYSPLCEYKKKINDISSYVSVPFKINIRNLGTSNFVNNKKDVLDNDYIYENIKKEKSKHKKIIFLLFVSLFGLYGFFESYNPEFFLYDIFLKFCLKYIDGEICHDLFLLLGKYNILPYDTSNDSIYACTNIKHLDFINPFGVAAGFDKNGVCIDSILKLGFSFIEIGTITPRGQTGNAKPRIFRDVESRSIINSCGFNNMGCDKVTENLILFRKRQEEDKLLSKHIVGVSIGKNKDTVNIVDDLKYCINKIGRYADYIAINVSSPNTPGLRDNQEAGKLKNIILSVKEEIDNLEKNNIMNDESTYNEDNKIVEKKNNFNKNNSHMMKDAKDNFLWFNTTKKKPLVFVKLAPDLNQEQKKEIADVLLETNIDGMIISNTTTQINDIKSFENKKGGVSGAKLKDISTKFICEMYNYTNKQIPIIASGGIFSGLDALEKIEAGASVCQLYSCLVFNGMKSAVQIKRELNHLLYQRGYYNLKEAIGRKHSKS
# [15] = P. aeruginosa biofilm formation inhibitors, primary screen, strain PAO1, LB-PBS medium, absorbance 600 nm (AID 1176); note: test concentration not given here; conditions: P. aeruginosa PAO1 growth/biofilm, A600, 12 h; higher = more signal
# [16] = S. cerevisiae RM11-1a growth modifiers, primary screen, strain RM11-1a, OD600, basal, 24 h (AID 1177); conditions: OD600, 24 h, higher = more signal, called active from +8 up or from −8 down;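 note: cultures grown under basal conditions with no added stressor; test concentration not given here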
# [17] = E. coli acrAB mutant growth effects, primary screen, E. coli filamentation inducers, strain DRC39, OD650, 24 h (AID 1178); conditions: higher = more signal, called active from +8 up or from −8 down;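 note: growth measured as culture turbidity by optical density at 650 nm; test concentration not given here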
# [18] = E. coli acrAB mutant growth effects, primary screen, E. coli filamentation inducers, strain DRC39, OD650, 48 h (AID 1179);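 note: screen aims at cell division blockers that make cells filament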; conditions: E. coli DRC39 delta-acrAB growth, higher = more signal, called active from +8 up or from −8 down
# [19] = RPMI8226 myeloma cell viability, profiling panel, resazurin fluorescence, basal, 24 h, PK04 Diversity Set (AID 1180); conditions: higher = more signal;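 note: RPMI8826 multiple myeloma cell line at 5000 cells per well; test concentration not given here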
# [20] = target: E3 ubiquitin-protein ligase XIAP (Homo sapiens) (UniProt P98170); assay: XIAP binders, primary screen, biophysical, small-molecule microarray, fluorescence 635 nm (AID 1181); conditions: small-molecule microarray binding, higher = more signal;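 note: score merges 667 nm emission and signal to noise over triplicate slides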
# Chain of E3 ubiquitin-protein ligase XIAP (Homo sapiens) (P98170 whole entry, looked up): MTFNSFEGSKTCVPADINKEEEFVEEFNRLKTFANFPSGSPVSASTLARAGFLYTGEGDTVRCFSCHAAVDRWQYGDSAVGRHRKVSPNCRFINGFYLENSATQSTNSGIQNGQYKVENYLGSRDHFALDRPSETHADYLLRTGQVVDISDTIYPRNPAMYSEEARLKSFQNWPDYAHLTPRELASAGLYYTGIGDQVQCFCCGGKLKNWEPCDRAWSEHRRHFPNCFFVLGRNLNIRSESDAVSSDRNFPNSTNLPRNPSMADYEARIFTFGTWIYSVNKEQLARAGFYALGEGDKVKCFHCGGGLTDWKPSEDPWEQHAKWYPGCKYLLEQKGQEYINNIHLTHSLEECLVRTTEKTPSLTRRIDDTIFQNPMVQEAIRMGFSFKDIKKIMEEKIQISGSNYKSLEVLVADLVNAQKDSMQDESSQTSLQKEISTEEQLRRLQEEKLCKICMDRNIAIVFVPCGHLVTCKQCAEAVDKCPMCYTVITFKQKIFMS
SMILES,z-score [1],z-score [2],z-score [3],z-score [4],z-score [5],z-score [6],z-score [7],z-score [8],z-score [9],z-score [10],z-score [11],z-score [12],z-score [13],composite z-score [14],z-score [15],z-score [16],z-score [17],z-score [18],z-score [19],composite z-score [20]
COc1ccc(C(O)C2C=CC3C(=O)N(c4ccccc4)C(=O)C3N2Nc2ccc([N+](=O)[O-])cc2)c2ccccc12 (stereo not given),-0.826,-1.07,-0.39,-0.517,-0.54,-2.27,-1.08 (inactive),-0.344,-1.32,0.604 (inactive),0.248,0.0244 (inactive),-0.121 (inactive),0.767 (inactive),2.53 (inactive),0.0842 (inactive),-0.901 (inactive),-0.219 (inactive),-0.322,0.312
CC(C)N1C(=O)c2ccccc2[C@@H](C(=O)NCC(F)(F)F)[C@@H]1c1ccc(CO)cc1,0.346,-1.81,0.569,0.238,0.371,-0.0214,-0.516 (inactive),-0.00189,0.0428,-0.0442 (inactive),0.4,-0.102 (inactive),0.0516 (inactive),-0.262 (inactive),-0.0807 (inactive),0.436 (inactive),-0.196 (inactive),-0.484 (inactive),0.236,-0.111
CCOC(=O)C1=CC[C@@H](c2ccc(OC)cc2)N(S(=O)(=O)c2ccc(C)cc2)[C@H]1c1ccc(C)cc1,-0.35,-1.09,0.65,0.632,0.583,2.39,-0.717 (inactive),0.859,-0.897,0.302 (inactive),0.164,1.31 (inactive),-0.616 (inactive),-0.329 (inactive),-0.0601 (inactive),-0.187 (inactive),-0.346 (inactive),-0.148 (inactive),-0.652,0.126
COc1ccc([Si](C)(C)[C@H]2[C@H](CC(=O)N3CCC[C@H]3CO)O[C@@]3(C(=O)N(Cc4ccc(N5CCCCC5=O)cc4)c4ccccc43)[C@@H]2C)cc1,-0.288,0.954,-0.531,-1.74,-3.5,3.5,-0.774 (inactive),-1.02,-0.184,-0.421 (inactive),-0.369,-0.0356 (inactive),-0.563 (inactive),-2.66 (inactive),-0.012 (inactive),1.57 (inactive),-0.18 (inactive),-0.244 (inactive),-0.171,0.197
CCCCCCc1nc(-c2ccc(-c3ccc(Cl)c(Cl)c3)o2)cc2c1[Si](C(C)C)(C(C)C)OC2,-0.567,1.84,-0.0442,-3,-4.4,-1.24,0.771 (inactive),-0.934,-1.23,1.19 (inactive),0.373,-7.31 (inactive),-0.273 (inactive),-1.97 (inactive),-0.558 (inactive),-0.878 (inactive),0.522 (inactive),0.395 (inactive),-0.151,-0.0233
C=CC1c2cc(O)c(OC)cc2CCN1C (stereo not given),-1.24,0.281,0.0372,0.121,0.212,-1.17,-0.82 (inactive),0.222,-0.67,-0.535 (inactive),-0.582,-0.457 (inactive),-0.728 (inactive),-3.34 (inactive),-0.283 (inactive),-0.071 (inactive),-0.0683 (inactive),0.113 (inactive),-1.16,0.031
[N-]=[N+]=Nc1ccccc1C[C@@]1(C(=O)NCC(O)CO)N=C(c2ccc(OCCCO)cc2)O[C@@H]1c1ccccc1 (stereo not given in full),0.378,-0.326,0.75,-0.39,-0.342,0.582,-0.186 (inactive),-1.2,-0.145,-0.235 (inactive),0.559,-2.46 (inactive),0.33 (inactive),0.303 (inactive),-0.456 (inactive),0.302 (inactive),0.443 (inactive),-0.0622 (inactive),0.0762,0.0049
C=C(CCCC)/C(=C/C[C@H](OC(C)=O)c1cccc(OCCO)c1)c1cnc2ccccc2c1,0.955,1.16,0.301,-3.13,-1.26,1.86,0.0664 (inactive),-0.205,-0.209,0.395 (inactive),0.209,1.13 (inactive),-0.117 (inactive),-3.15 (inactive),-0.693 (inactive),1.75 (inactive),0.5 (inactive),0.211 (inactive),0.814,-0.0448
O=C(NC1CC1)[C@@H]1c2ccccc2C(=O)N(Cc2cc(C(F)(F)F)cc(C(F)(F)F)c2)[C@H]1c1ccc(CO)cc1,1.68,1.61,0.289,0.538,-1.32,0.693,-0.439 (inactive),0.801,-0.687,0.307 (inactive),-0.0465,-0.313 (inactive),-0.498 (inactive),-0.331 (inactive),1.12 (inactive),-0.44 (inactive),0.655 (inactive),-0.261 (inactive),0.51,-0.0448
